IL1B secr inh: inhibitors of inflammasome signaling (IL-1 beta secretion) | THP-1 LPS/ATP IL-1B secretion, AlphaLISA, 16 h; active compounds read low | activity change, % at 57.5 µM | hit rate 4.7% among 360,000; in the data active means activity change below about -50%; inconclusive means mostly about -30% to -49%
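Secreted IL-1B measured by AlphaLISA bead assay after 16 h compound exposure of THP-1 cells; compounds (final up to 57.5 uM) added 1 h before LPS (250 ng/mL) and ATP (1.25 mM) stimulation; lower signal means less secretion.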
DT40 TDP1 CPT: DT40-hTDP1 cell growth loss with CPT. hit rate 12% among 420,000. AID 686979. Potency, µM (top dose mostly 46.2 µM), for inactives: top-dose activity change, negative = growth inhibition, most hits filed as inhibitors. chicken DT40 Tdp1-/-;hTDP1 cells + 20 nM CPT, ATP luminescence, 48 h; further: potency means the concentration at half of the fitted maximal effect; nearly all actives have a fitted effect of over 55% in size
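Cell growth measured by CellTiter-Glo luminescence after a minimum 48 h, 37 C compound exposure with 20 nM CPT in Tdp1-knockout DT40 cells stably expressing hTDP1, seeded 400/well; qHTS titration format.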
HT1080 IDH1KD tx: HT-1080 IDH1 knockdown cell toxicity (counter line). HT-1080 IDH1 knockdown viability, ATP luminescence, 48 h. Potency, µM (doses to about 46.1 µM), inactives show at the highest dose activity, negative = toxicity, usual class: cytotoxic. hit rate 2% among 360,000;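 further: potency means the concentration at half of the fitted maximal effect; 0% = DMSO wells and -100% = cell-free medium wells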
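In this qHTS, HT-1080 cells depleted of IDH1 are exposed for 48 h at 37 °C to compound titrations. Toxicity is scored from CellTiter-Glo luminescence, with DMSO as full viability and medium alone as none.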
HT1080-NT tox: kills 2HG-producing HT-1080-NT fibrosarcoma cells; AID 686970; hit rate 1.6% among 360,000; Potency, µM (titrated, usually from 46.1 µM), for inactives: top-dose activity, negative = less viability, actives largely listed as cytotoxic; HT-1080-NT fibrosarcoma viability, CellTiter-Glo ATP luminescence, 48 h;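 further: NT is the 2HG producing partner of a matched IDH1 knockdown line; potency means the concentration at half of the fitted maximal effect; 0% = DMSO-treated cells and -100% = media-only wells without cells; nearly all actives have a fitted effect of over 55% in size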
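Compounds were tested in concentration-response format on HT-1080-NT cells for 48 hours at 37 degrees C. Cell viability came from CellTiter-Glo luminescence; curves were classified by r2, response magnitude and activity.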
ALOX12 inh: inhibitors of human 12S-lipoxygenase ALOX12 | purified 12hLO, xylenol orange hydroperoxide absorbance | Potency, µM (titrated, usually from 108 µM), for the others: at the top dose activity change, negative = inhibition, hits mostly inhibitors | AID 1671190 | P18054 | hit rate 1.1% among 580,000; further: potency means the concentration at half of the fitted maximal effect
Target sequence (P18054 whole entry, looked up): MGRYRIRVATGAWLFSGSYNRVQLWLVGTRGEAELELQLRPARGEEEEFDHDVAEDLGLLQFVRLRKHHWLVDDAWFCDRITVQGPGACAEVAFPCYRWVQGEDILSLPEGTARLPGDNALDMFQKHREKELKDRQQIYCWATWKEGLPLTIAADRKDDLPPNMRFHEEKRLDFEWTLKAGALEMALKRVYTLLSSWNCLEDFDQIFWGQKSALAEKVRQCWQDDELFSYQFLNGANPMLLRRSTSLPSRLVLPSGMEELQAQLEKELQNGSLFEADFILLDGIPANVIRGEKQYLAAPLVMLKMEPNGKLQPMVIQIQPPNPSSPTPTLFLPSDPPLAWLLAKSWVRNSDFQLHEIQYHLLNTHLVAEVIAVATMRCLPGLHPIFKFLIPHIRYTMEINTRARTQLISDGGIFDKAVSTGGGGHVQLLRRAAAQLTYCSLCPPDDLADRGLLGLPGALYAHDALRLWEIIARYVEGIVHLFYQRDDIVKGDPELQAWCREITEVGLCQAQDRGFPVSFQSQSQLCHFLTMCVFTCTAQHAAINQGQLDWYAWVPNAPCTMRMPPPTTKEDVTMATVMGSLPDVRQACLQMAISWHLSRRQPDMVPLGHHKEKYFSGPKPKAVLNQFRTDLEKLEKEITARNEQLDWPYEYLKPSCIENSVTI
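Purified human 12hLO at 150 nM in 25 mM Hepes, 0.01% Triton X-100, pH 7.0, preincubated 15 min at room temperature with compound. Reaction started with 40 uM arachidonic acid, 30 min at room temperature. Hydroperoxide measured by Fe-xylenol orange, 573/405 nm absorbance ratio.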
TDP1 cell noCPT: qHTS for Inhibitors of human tyrosyl-DNA phosphodiesterase 1 (TDP1): qHTS in cells in absence of CPT; DT40 Tdp1-/- hTDP1 cells, no CPT, ATP luminescence, 48 h; Potency, µM (series often up to 46.2 µM), for inactives: at the highest dose activity change, negative = growth inhibition, usual class: inhibitors; hit rate 15% among 420,000; further: potency means the concentration at half of the fitted maximal effect; nearly all actives have a fitted effect of over 55% in size
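No-CPT arm: Tdp1-/-;hTDP1 DT40 cells (400/well) plus compounds, incubated ≥48 hr at 37 °C. Readout CellTiter-Glo luminescence.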
* = called active by the depositor; u = inconclusive; x = no result given; [ ] = another dose, or the depositor's remark. Shown is part of a subset that was picked to be rich in hits. Unless noted, the call rests on the fitted dose curve; in most records, active means well fitted curve in the direction sought with a large enough effect; inconclusive means small, poorly fitted or top-dose-only effect, or another doubt; inactive means no such curve, though single readings can be large; an effect the other way counts as inactive or inconclusive. Unless noted, on the % scale 0 is the no-effect control and ±100 the full control effect.

SMILES | IL1B secr inh | DT40 TDP1 CPT | HT1080 IDH1KD tx | HT1080-NT tox | ALOX12 inh | TDP1 cell noCPT
O=C(NCCc1csc2nc(-c3ccccc3F)nn12)c1ccco1 | x | -4.8% | x | x | -13.5% | -3.5%
CC(C)c1ccc(NC(=O)C2Cc3c(-c4ccc5c(c4)OCO5)ccnc3O2)cc1 (configuration not stated) | -57.5* | u | u | u | u | 14.6µM*
Cc1cc(-c2cc(C(=O)Nc3ccccc3)c3c(C)noc3n2)c(C)s1 | x | x | x | x | 6.0% | x
Cc1cccc(OCCn2nnc3sc4c(c3c2=O)CCCC4)c1 | x | u | x | x | -18.8% | u
O=C(NCC(c1ccco1)S(=O)(=O)c1cccs1)c1c(F)cccc1F (configuration not stated) | x | u | x | x | -0.2% | u
O=C(Nc1cccc(F)c1)c1cnc2c(c1)N([S+](=O)([O-])c1cccnc1)CCC2 | x | x | x | x | 22.0%[176 µM] | x
Cc1ccc(C)c(S(=O)(=O)NCCc2csc(-c3ccc(Cl)cc3)n2)c1 | x | 29.1µM* | x | x | u | 16.4µM*
Cc1cc(OCC(=O)NCCc2c[nH]c3ccccc23)c2c(C)cc(=O)oc2c1 | -90.2* | u | 0.9% | 8.3% | 22.1% | u
CC(C)(C)c1ccc(O)c(NC(=O)Cc2n[nH]c(=O)c3ccccc23)c1 | x | x | x | x | 31.6% | x
Cc1nc2c(-c3ccc(F)cc3)c(C)nn2c(C)c1CCC(=O)N1CCN(c2ccccc2)CC1 | -14.2 | 18.4µM* | -5.3% | -1.2% | -17.5% | u
Cc1ccc(C2NC(=O)N(CC(=O)Nc3c(C)cccc3Cl)C3=C2C(=O)OC3)cc1 (configuration not stated) | x | x | x | x | 2.2% | x
O=C(N/N=C/c1c[nH]c2ccccc12)c1ccc2c(c1)OCCO2 | x | u | 20.6µM* | u | 238.4% | 16.4µM*
OCCCn1c(-c2ccc(F)cc2)csc1=Nc1ccc(F)cc1 | x | 9.2µM* | x | x | u | 14.6µM*
COc1cccc(C(=O)Nc2ccc(-c3nc4ccccc4o3)c(O)c2)c1 | -5.1 | 18.4µM* | u | u | 4.4% | 16.4µM*
Cc1cc(C(Br)(Br)Br)nc2ccccc12 | x | 2.51µM* | x | x | x | 2.51µM*
O=c1c2c(-c3ccccc3)csc2ncn1/N=C/c1c2ccccc2cc2ccccc12 | 36.6 | u | -12.5% | -6.8% | 0.4% | 16.4µM*
COc1ccccc1C1=NC(C(F)(F)F)(C(F)(F)F)N=C(N(C)C)O1 | x | x | x | x | 13.2% | x
CCN(C(=O)CSc1nc2ccccc2n1Cc1ccccc1C#N)c1ccccc1 | x | 14.6µM* | x | x | -10.6% | 13µM*
CCC(C(=O)NC1CCCC1)n1c(-c2ccncc2)nc2ccccc21 (configuration not stated) | -19.6 | 18.3% | 1.0% | 16.8% | 31.1% | -8.0%
COC(=O)c1c(-c2cccs2)csc1NC(=O)COc1ccc(C(C)(C)C)cc1 | x | 14.6µM* | x | x | -14.1% | 20.6µM*
CCOc1ccc(Cl)cc1-c1cc(C(=O)NCCOC)[nH]n1 | -16.1 | u | 8.0% | 7.7% | 8.2% | u
O=C(C[C@H]1C[C@@H]2c3cc(NC(=O)c4ccc5c(c4)OCO5)ccc3O[C@@H]2[C@H](CO)O1)NCc1cc(F)ccc1F | -5.3 | u | 0.1% | -0.7% | -28.2% | 25.9µM*
COc1cc(S(=O)(=O)N2CCN(Cc3ccc4c(c3)OCO4)CC2)c(C)cc1C | -20.4 | 14.6µM* | -1.6% | -22.0% | 34.7% | u
Oc1c(CNc2ccccc2)cc(COCc2ccccc2)c2cccnc12 | x | x | x | x | -55.2% | x
Cc1ccccc1/C=N/Nc1nc2ccccc2[nH]1 | -68.4* | u | -13.8% | -20.5% | 29.3% | u
SMILES | IL1B secr inh | DT40 TDP1 CPT | HT1080 IDH1KD tx | HT1080-NT tox | ALOX12 inh | TDP1 cell noCPT
O=C(Nc1nc(-c2ccccc2)cs1)C1CCCN(S(=O)(=O)c2cccc([N+](=O)[O-])c2)C1 (configuration not stated) | -24.8 | 20.6µM* | -0.7% | -15.0% | 0.0% | u
S=C(NCc1ccncc1)Nc1ccc(Br)cc1 | 23.1 | -16.1% | -9.4% | -6.4% | u | u
CC(=O)c1c(C)[nH]c(C(=O)Nc2cccnc2)c1C | 27.6 | -2.0% | 15.5% | 0.7% | 0.0% | -0.9%
CN1CCN(c2ncc3nc(-c4ccccc4)c(=O)n(Cc4ccc(F)cc4)c3n2)CC1 | x | -11.7% | x | x | 35.5µM* | -29.6%
Cn1cccc1/C=C(/C#N)C(N)=S | 5.7 | -5.1% | 17.2% | 13.3% | u | -18.8%
COc1cc(OC)cc(C(=O)NCCc2csc(-c3ccc(C(F)(F)F)cc3)n2)c1 | x | u | x | x | 0.0% | 18.4µM*
CN1CCN(c2ccc(S(=O)(=O)N3CCCCC3)cc2NC(=O)Cc2ccc(Cl)cc2)CC1 | 14.9 | u | 5.6% | -5.6% | u | 23.1µM*
COc1ccc(NC(=O)Cn2nnc(C(=O)NCCc3ccccc3)c2N)c(OC)c1 | 26.2 | -4.9% | 11.2% | u | -9.6% | 18.6%
O=C(CCC1CCCC1)N1CCCC1c1nc(CCOCC2CC2)no1 (configuration not stated) | x | x | x | x | 46.2% | x
COc1ccccc1CNC(=O)C[C@@H]1C[C@H]2c3cc(NC(=O)c4ccc5c(c4)OCO5)ccc3O[C@H]2[C@@H](CO)O1 | -5.0 | u | -5.3% | -8.6% | 16.5% | u
CCCCC(CC)CNC(=O)CCCc1nnc2n(CCC)c(=O)c3sccc3n12 (configuration not stated) | x | 20.6µM* | x | x | -18.1% | 23.1µM*
O=C(CCC1CCCO1)NCC1CCCO1 (configuration not stated) | x | x | x | x | -10.5% | x
Cc1ccc2c(-c3oc4ccccc4c3NC(=O)C3CC3)cc(=O)oc2c1 | x | x | x | x | 1.4% | x
O=C1c2ccccc2C(Nc2cccc(C(F)(F)F)c2)N1Cc1ccco1 (configuration not stated) | -5.2 | 23.1µM* | u | -23.8% | u | 16.4µM*
CC1C(=O)C(C)C(c2ccc([N+](=O)[O-])cc2)NC1c1ccc([N+](=O)[O-])cc1 (configuration not stated) | -8.1 | u | -18.0% | -0.1% | 0.4% | 18.4µM*
CC(C)C[C@@H]1CN=C(N)N1C[C@@H]1CCCN1C[C@@H](C(C)C)N1C[C@@H](Cc2ccccc2)N(CCc2ccc(Cl)c(Cl)c2)C1=N | u | -2.6% | 0.1% | -3.6% | -14.3% | -13.5%
COc1ccccc1CCNC(=O)c1cc(-c2ccncc2)nc2ccc(Br)cc12 | -3.1 | u | -4.0% | 0.7% | -9.2% | 20.6µM*
COc1ccccc1NC(=O)COc1nc(CC(C)C)c2c(c1C#N)CCC2 | x | x | x | x | 5.3% | x
C[C@@]12CCC[C@H]1C1CC[C@H]3C[C@H](O)CC[C@]3(C)C1CC2 (some centres not stated) | x | -6.0% | x | x | 4.0% | -8.5%
COc1ccc(CCNC(=O)C(=O)NCC(c2cccnc2)N2CCN(c3ccccc3)CC2)cc1 (configuration not stated) | x | 23.1µM* | x | x | -1.3% | 18.4µM*
